Test [1] has as its target T1, Ephrin type-B receptor 1 (Homo sapiens) (UniProt P54762).
T1 sequence (whole entry): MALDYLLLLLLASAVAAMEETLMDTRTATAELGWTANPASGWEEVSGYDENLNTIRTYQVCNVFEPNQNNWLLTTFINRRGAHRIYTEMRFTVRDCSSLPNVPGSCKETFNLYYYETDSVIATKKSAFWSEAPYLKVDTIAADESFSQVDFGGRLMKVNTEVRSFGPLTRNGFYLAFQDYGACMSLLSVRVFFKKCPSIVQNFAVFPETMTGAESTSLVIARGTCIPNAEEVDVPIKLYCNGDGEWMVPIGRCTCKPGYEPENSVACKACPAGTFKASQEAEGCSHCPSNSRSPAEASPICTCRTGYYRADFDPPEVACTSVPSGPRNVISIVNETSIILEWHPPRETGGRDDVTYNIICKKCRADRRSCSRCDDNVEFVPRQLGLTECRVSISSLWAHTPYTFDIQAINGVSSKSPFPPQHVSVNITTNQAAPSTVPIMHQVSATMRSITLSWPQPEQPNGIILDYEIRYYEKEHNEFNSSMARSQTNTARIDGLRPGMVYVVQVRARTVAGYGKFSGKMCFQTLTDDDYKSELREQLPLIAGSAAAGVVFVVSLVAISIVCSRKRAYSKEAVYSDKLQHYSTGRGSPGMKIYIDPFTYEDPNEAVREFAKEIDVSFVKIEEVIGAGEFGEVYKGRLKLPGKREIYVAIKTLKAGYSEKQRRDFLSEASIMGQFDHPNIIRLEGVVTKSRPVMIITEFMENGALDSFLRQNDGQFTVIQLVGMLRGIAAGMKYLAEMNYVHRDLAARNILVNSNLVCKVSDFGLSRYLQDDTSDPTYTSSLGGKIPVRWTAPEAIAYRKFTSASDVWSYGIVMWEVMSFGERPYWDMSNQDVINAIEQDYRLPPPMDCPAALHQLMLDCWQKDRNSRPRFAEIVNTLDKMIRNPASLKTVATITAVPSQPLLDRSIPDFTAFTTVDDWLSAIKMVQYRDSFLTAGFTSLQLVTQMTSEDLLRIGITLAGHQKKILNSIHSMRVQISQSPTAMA
Conditions: at 10 µM; call rule not given here.

In test [2] the target is T2, Ephrin type-B receptor 2 (Homo sapiens) (UniProt P29323).
T2 sequence (whole entry): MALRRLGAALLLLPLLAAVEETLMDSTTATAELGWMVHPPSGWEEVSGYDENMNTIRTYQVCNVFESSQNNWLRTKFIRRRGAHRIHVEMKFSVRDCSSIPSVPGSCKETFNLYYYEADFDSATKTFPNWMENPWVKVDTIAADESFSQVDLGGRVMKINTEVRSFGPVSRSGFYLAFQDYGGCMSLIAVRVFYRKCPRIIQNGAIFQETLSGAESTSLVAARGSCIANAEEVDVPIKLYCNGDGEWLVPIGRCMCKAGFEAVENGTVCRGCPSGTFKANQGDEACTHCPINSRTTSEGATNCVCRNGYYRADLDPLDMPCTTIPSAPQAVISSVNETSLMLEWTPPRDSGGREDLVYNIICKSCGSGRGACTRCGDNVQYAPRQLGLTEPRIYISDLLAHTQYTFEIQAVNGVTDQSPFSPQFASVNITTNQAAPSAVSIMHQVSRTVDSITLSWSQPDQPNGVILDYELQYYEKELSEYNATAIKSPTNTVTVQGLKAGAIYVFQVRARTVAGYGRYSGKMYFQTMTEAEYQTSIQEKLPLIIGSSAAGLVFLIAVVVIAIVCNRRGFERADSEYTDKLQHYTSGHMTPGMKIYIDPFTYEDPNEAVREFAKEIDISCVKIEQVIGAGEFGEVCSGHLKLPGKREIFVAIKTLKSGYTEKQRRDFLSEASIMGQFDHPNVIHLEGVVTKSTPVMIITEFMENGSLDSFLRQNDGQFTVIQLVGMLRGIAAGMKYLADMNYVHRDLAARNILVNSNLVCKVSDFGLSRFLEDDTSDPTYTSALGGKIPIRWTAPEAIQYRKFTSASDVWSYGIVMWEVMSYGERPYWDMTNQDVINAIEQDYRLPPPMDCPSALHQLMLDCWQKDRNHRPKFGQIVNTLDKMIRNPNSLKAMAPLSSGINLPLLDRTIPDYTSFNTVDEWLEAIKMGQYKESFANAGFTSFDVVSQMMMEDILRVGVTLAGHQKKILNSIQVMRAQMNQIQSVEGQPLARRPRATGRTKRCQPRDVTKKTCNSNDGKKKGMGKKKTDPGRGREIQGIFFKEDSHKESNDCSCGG
The note with it: at 1 µM.

Test [3] has as its target T2, Ephrin type-B receptor 2 (Homo sapiens). Conditions: at 10 µM.
In test [4] the target is T3, Ephrin type-B receptor 3 (Homo sapiens) (UniProt P54753).
T3 sequence (whole entry): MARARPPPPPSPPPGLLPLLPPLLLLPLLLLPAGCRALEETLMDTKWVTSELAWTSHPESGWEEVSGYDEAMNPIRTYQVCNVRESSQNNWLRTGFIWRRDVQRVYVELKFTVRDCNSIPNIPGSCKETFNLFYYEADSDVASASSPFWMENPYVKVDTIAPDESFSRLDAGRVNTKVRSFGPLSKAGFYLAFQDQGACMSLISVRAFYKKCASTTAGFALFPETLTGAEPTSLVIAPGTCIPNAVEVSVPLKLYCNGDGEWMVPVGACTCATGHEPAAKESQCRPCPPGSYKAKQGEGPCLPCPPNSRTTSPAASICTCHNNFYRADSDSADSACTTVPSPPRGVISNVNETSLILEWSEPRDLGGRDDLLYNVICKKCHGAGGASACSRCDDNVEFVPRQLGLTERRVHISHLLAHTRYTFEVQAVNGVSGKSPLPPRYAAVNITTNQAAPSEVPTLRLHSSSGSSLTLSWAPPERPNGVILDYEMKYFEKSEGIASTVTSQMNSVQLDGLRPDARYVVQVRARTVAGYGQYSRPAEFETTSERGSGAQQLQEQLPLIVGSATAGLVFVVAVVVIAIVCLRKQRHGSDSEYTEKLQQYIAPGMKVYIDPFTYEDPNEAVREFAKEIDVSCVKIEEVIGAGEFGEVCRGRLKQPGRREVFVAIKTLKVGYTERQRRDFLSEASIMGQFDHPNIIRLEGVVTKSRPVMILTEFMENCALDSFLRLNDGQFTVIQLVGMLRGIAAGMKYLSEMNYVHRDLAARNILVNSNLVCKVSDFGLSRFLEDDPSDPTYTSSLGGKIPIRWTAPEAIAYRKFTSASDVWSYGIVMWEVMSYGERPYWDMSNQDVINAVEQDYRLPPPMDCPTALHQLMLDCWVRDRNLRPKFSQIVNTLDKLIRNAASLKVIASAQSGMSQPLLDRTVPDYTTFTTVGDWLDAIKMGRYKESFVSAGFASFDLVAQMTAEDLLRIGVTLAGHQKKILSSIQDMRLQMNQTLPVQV
Conditions: at 1 µM.

Test [5] concerns the target T3, Ephrin type-B receptor 3 (Homo sapiens). The note with it: at 10 µM.
The target of test [6] is T4, Ephrin type-B receptor 4 (Homo sapiens) (UniProt P54760).
T4 sequence (whole entry): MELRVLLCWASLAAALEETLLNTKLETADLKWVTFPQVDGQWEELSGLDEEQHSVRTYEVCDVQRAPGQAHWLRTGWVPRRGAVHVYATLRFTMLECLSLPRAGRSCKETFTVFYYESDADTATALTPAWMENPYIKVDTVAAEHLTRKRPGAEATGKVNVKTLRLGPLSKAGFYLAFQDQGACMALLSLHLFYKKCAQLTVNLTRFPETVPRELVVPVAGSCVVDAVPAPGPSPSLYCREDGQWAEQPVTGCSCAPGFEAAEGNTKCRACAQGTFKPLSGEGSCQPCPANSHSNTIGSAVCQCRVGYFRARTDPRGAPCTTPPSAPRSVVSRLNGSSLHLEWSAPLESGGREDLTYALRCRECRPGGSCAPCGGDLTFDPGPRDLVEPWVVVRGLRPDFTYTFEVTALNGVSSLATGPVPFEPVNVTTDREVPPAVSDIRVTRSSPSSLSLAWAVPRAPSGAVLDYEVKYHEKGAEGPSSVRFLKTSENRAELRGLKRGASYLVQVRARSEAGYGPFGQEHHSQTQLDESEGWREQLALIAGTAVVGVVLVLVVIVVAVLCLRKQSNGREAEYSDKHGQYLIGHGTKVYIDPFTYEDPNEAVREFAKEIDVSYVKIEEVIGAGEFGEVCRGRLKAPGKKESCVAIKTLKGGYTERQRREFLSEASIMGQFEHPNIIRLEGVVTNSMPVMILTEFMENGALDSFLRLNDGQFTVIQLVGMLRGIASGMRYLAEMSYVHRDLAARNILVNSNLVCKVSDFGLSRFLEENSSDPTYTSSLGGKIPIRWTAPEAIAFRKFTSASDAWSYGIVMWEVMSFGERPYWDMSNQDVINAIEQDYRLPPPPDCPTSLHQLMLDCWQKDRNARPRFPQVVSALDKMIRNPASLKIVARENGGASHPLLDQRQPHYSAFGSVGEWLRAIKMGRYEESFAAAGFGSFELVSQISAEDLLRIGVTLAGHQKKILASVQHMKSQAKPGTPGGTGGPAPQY
The note with it: at 1 µM.

Test [7] deals with T4, Ephrin type-B receptor 4 (Homo sapiens). Conditions: at 10 µM.
Test [8] addresses Receptor tyrosine-protein kinase erbB-4 (Homo sapiens) (UniProt Q15303). Conditions: at 1 µM.
Test [9] has the same target. The note with it: at 10 µM.
The target in test [10] is Focal adhesion kinase 1 (Homo sapiens) (UniProt Q05397). Conditions: at 1 µM.
Chain of Focal adhesion kinase 1 (Homo sapiens) (Q05397 2-1052 limits assumed): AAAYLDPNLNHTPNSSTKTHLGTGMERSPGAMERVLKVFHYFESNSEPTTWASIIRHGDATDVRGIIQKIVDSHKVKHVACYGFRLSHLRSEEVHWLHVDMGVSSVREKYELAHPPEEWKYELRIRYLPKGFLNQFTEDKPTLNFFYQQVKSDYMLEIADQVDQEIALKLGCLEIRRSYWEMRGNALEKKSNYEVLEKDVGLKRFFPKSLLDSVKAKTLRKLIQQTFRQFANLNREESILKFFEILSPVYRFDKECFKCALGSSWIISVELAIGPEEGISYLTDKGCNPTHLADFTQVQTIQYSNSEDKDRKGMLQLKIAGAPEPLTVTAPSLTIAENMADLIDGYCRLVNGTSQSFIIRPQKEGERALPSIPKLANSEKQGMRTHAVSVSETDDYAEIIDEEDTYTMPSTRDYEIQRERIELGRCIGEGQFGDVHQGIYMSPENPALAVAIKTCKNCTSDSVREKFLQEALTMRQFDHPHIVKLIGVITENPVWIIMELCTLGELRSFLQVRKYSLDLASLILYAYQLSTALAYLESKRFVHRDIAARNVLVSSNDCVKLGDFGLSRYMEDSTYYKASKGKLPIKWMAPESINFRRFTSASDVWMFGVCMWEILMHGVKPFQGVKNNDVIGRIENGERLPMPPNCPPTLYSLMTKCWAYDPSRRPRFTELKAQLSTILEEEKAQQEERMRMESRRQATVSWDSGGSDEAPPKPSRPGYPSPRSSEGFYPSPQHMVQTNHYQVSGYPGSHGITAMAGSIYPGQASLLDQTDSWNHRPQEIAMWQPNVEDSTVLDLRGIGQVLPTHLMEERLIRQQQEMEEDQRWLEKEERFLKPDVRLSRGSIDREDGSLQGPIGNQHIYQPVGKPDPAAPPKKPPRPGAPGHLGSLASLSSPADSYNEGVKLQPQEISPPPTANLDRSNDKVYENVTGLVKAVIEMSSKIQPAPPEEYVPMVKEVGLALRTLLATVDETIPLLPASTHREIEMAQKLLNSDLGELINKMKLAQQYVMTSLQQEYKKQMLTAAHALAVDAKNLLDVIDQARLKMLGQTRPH

Chain of Receptor tyrosine-protein kinase erbB-4 (Homo sapiens) (Q15303 whole entry): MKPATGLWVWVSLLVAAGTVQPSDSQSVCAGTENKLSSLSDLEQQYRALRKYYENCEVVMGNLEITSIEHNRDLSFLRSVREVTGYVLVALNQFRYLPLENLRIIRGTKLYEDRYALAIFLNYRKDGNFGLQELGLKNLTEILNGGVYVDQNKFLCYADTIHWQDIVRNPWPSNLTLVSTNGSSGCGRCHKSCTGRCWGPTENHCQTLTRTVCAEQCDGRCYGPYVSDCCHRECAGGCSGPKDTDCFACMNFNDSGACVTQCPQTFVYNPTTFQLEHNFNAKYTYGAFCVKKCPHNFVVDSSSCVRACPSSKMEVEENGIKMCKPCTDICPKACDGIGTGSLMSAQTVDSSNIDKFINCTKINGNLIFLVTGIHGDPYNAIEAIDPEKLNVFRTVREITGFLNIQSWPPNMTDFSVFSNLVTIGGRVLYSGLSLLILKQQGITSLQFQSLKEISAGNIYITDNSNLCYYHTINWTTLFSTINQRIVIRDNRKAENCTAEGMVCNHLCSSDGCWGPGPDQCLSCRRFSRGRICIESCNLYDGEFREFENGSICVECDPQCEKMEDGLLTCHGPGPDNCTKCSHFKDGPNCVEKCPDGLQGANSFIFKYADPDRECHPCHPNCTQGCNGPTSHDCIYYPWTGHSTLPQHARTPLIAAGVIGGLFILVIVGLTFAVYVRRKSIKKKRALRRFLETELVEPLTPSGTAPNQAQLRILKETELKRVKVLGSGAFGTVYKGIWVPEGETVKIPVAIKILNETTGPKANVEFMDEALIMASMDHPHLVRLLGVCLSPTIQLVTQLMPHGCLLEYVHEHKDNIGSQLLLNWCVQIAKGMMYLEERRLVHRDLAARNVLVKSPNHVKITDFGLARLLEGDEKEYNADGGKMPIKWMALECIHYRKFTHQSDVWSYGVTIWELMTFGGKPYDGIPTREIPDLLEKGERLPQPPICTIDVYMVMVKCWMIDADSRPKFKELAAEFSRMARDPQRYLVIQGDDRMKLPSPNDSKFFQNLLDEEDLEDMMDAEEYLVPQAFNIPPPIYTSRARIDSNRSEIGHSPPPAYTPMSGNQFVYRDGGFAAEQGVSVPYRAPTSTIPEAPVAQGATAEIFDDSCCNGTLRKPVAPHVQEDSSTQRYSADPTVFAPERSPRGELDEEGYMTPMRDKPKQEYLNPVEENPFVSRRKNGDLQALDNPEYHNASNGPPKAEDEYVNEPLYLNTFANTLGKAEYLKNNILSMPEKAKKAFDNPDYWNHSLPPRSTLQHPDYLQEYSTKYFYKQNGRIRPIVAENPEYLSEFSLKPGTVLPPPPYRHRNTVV

Take `COc1cc2ncnc(Nc3ccc(O)c(Br)c3)c2cc1OC`: the residual activity (commonly the signal under treatment as a percentage of the control signal) in test [1] is 10%; in test [2] it was 65%; in [3], 1%; in [4] it was 99% (inactive); in test [5], 123%; in [6] it was 19%. Further, the residual activity in test [7] is 0%; in test [8], 16%; in [9], -1%; in [10] it was 106%.

Source of the values: ChEMBL document CHEMBL2218924, “A broad activity screen in support of a chemogenomic map for kinase signalling research and drug discovery” (Biochem J, 2013).
